Publication PMC9911399, “Two distinct binding modes provide the RNA-binding protein RbFox with extraordinary sequence specificity”
Substitutions are numbered along the chain they refer to; changes in the protein carry UniProt numbers. Whole data set: some 16,000 sequences, median “ka relative to ugcaugu” near 0.096, cut for the highest 2% near 0.35. Only a selection was taken, and the highest values are over-represented in it overall.

T1: RBFOX1 RRM RbFoxmut (Fox-RRM*) (Homo sapiens, UniProt Q9NWB1 109-208, R118D;E147R;N151S;E152T)
T1 sequence: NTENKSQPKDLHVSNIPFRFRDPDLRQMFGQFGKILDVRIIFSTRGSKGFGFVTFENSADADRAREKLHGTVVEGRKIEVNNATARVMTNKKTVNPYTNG

B1: UGAUGUG (DNA:RNA)
RNA: GGGAGACCGGAAUUCAGAUUGUCCUGAUGUGUUAAAUCCCGUCGUAGCCACCA
DNA 1: CAATCTGAATTCCGGTCTCCC
DNA 2: TGGTGGCTACGACGGGATT
B2: UGAGAUG (DNA:RNA)
RNA: B1 RNA with U28G, G29A
DNA 1: CAATCTGAATTCCGGTCTCCC
DNA 2: TGGTGGCTACGACGGGATT
B3: UGAUGUC (DNA:RNA)
RNA: B1 RNA with G31C
DNA 1: CAATCTGAATTCCGGTCTCCC
DNA 2: TGGTGGCTACGACGGGATT
B4: AACUUAC (DNA:RNA)
RNA: B1 RNA with U25A, G26A, A27C, G29U, U30A, G31C
DNA 1: CAATCTGAATTCCGGTCTCCC
DNA 2: TGGTGGCTACGACGGGATT
B5: GUCAUGA (DNA:RNA)
RNA: GGGAGACCGGAAUUCAGAUUGUCCGUCAUGAUUAAAUCCCGUCGUAGCCACCA
DNA 1: CAATCTGAATTCCGGTCTCCC
DNA 2: TGGTGGCTACGACGGGATT
B6: AUGAGAG (DNA:RNA)
RNA: B5 RNA with G25A, C27G, U29G, G30A, A31G
DNA 1: CAATCTGAATTCCGGTCTCCC
DNA 2: TGGTGGCTACGACGGGATT
B7: CGCAUGA (DNA:RNA)
RNA: B5 RNA with G25C, U26G
DNA 1: CAATCTGAATTCCGGTCTCCC
DNA 2: TGGTGGCTACGACGGGATT
B8: GCAUUGA (DNA:RNA)
RNA: B5 RNA with U26C, C27A, A28U
DNA 1: CAATCTGAATTCCGGTCTCCC
DNA 2: TGGTGGCTACGACGGGATT
B9: GCAUGAC (DNA:RNA)
RNA: B1 RNA with U25G, G26C, U30A, G31C
DNA 1: CAATCTGAATTCCGGTCTCCC
DNA 2: TGGTGGCTACGACGGGATT
B10: GCCAUGA (DNA:RNA)
RNA: B5 RNA with U26C
DNA 1: CAATCTGAATTCCGGTCTCCC
DNA 2: TGGTGGCTACGACGGGATT
B11: GUAUGAC (DNA:RNA)
RNA: B1 RNA with U25G, G26U, U30A, G31C
DNA 1: CAATCTGAATTCCGGTCTCCC
DNA 2: TGGTGGCTACGACGGGATT
B12: GGCAUAA (DNA:RNA)
RNA: B5 RNA with U26G, G30A
DNA 1: CAATCTGAATTCCGGTCTCCC
DNA 2: TGGTGGCTACGACGGGATT
B13: GCAGGAG (DNA:RNA)
RNA: B1 RNA with U25G, G26C, U28G, U30A
DNA 1: CAATCTGAATTCCGGTCTCCC
DNA 2: TGGTGGCTACGACGGGATT
B14: GCAUGAG (DNA:RNA)
RNA: B1 RNA with U25G, G26C, U30A
DNA 1: CAATCTGAATTCCGGTCTCCC
DNA 2: TGGTGGCTACGACGGGATT
B15: GGAUGAC (DNA:RNA)
RNA: B1 RNA with U25G, U30A, G31C
DNA 1: CAATCTGAATTCCGGTCTCCC
DNA 2: TGGTGGCTACGACGGGATT
B16: GGCAUGA (DNA:RNA)
RNA: B5 RNA with U26G
DNA 1: CAATCTGAATTCCGGTCTCCC
DNA 2: TGGTGGCTACGACGGGATT

What follows are binders tested against T1, RBFOX1 RRM RbFoxmut (Fox-RRM*) (assay: EMSA; HiTS-Eq, 1 nM pool, 10 min; buffer printed only for the single-RNA assays: 10 mM Tris pH 7.5, 150 mM NaCl, 3.4 mM EDTA, 0.001% NP-40, 30 C). Conditions: tags: His6 N-terminal (pET28a); label: 5' 32P.
Summary of the method: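 These values rest on relative association constants, computed from read-count changes of each RNA species versus the control reaction and normalised to the cognate motif. Reads came from free RNA recovered by 8% native PAGE after purified RbFox RRM (wild type or mutant) at increasing concentrations was equilibrated for 10 min in 50 µL with 1 nM of a 5′-radiolabelled pool with 7 randomized nucleotides and DNA-annealed flanks.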

First: B1
Second: B2
The binding signal of the first is lower: 0.184 KA relative to UGCAUGU for the first, 0.429 KA relative to UGCAUGU for the second.

Compared with B3, B4 is lower in binding signal: 0.207 KA relative to UGCAUGU for the first, 0.0902 KA relative to UGCAUGU for the second.

First: B5
Second: B6
The binding signal of the first is higher: 0.2 KA relative to UGCAUGU for the first, 0.16 KA relative to UGCAUGU for the second.

Compared with B7, B8 is lower in binding signal: 0.871 KA relative to UGCAUGU for the first, 0.178 KA relative to UGCAUGU for the second.

First: B9
Second: B10
The binding signal of the first is higher: 0.603 KA relative to UGCAUGU for the first, 0.134 KA relative to UGCAUGU for the second.

First: B11
Second: B12
The binding signal of the first is higher: 0.219 KA relative to UGCAUGU for the first, 0.117 KA relative to UGCAUGU for the second.

First: B13
Second: B14
The binding signal of the first is lower: 0.0994 KA relative to UGCAUGU for the first, 0.771 KA relative to UGCAUGU for the second.

First: B15
Second: B16
The binding signal of the first is lower: 0.124 KA relative to UGCAUGU for the first, 0.624 KA relative to UGCAUGU for the second.
